Inconclusive results are not listed. Where a call stands in place of a potency, no number is given. Values without a mark were called inactive. Active and inactive are the calls of the source. Calls follow the shape of the full dose curve. Bridge positions count the residues as written; N and C are the ends. Peptide text beside a SMILES is read from it.
test: Cytotoxicity counterscreen for inhibitors of SARS-CoV-2 cell entry (AID 1645845); conditions: cell viability (SARS-CoV-2 entry assay cells); series mostly up to 57.1 µM; also: nearly all actives have a fitted effect of over 50% in size
Text: Assay Provider: Wei Zheng, Ph.D.
National Center for Advancing Translational Sciences, National Institute of Health, Rockville, MD.
SARS-CoV-2 spike protein, within the viral envelope, mediates viral attachment and infection of host cells. The SARS-CoV-2 spike protein specifically binds to the host receptor ACE2 (Angiotensin-converting enzyme 2). This interaction promotes endocytosis of the viral particle, additional events lead to viral-host cell membrane fusion and release of the viral contents, allowing viral replication.
While SARS-CoV-2 requires BSL-3 facilities for live virus work, pseudo-typed partices (PP) that incorporate SARS-CoV-2 spike proteins without replication elements could facilitate studies on viral entry mechanisms in a BSL-2 setting. This PP cell entry assay could also enable screening of small molecule compound libraries in BSL-2 setting to identify inhibitors of SARS-CoV-2 cell entry. To eliminate false positive compounds, ATP content cytotoxicity assay was screened in the same cell line.
SEQUENCE No. (e.g., 1, 2, 3, etc.); […] (e.g., Cells, Incubation, Reagent, etc.); VALUE and DESCRIPTION.
1. Cells. Seed 1500 HEK293-ACE2 cells (Expi293F with stable expression of human ACE2) in 2 uL/well media (DMEM, 10% FBS, 1x L-glutamine, 1x Pen/Strep, 1 ug/ml puromycin) in white 1536-well assay plates (Greiner #782073).
2. Incubation. Incubate at 37 C with 5% CO2 overnight (~16 h).
3. Compounds. Dispense 23 nL/well compounds in DMSO via pin transfer.
4. Incubation. Incubate for 1 h at 37C 5% CO2.
5. Reagent. Dispense 2 uL/well of media (DMEM, 10% FBS, 1x L-glutamine, 1x Pen/Strep, 1 ug/ml puromycin).
6. Incubation. Incubate at for 48h at 37C 5% CO2
7. Reagent. Dispense 4 uL/well of ATPLite 1step luminescence assay reagent (PerkinElmer #6016739).
8. Incubation. Incubate for 15 min at room temperature.
9. Detection. Read luminescence signal (Viewlux plate reader, PerkinElmer). Data was normalized with wells containing cells as 100%, and wells without cells (media only control) as 0%.
Potency is read from the fitted curve at half-maximal effect.

SMILES	Potency	outcome	activity change, negative = cytotoxicity
OC(CN1CCCCC1)c1cc(-c2ccccc2)on1 (stereo not given)	inactive		
N=C(N)c1ccc(/C=C/c2ccc(C(=N)N)cc2O)cc1	inactive		
COC[C@H]1C[C@@H](c2ncc(-c3ccc4c(c3)COc3cc5c(ccc6[nH]c([C@@H]7CC[C@H](C)N7C(=O)[C@@H](NC(=O)OC)C(C)C)nc65)cc3-4)[nH]2)N(C(=O)[C@H](NC(=O)OC)c2ccccc2)C1	inactive		
O=C(O)c1ccc2nc(-c3cc(Cl)cc(Cl)c3)oc2c1	inactive		
CC(=O)OC[C@H]1O[C@@H]([S-])[C@H](OC(C)=O)[C@@H](OC(C)=O)[C@@H]1OC(C)=O.CC[PH+](CC)CC.[Au]	3.16 µM (active)		
C/C(=C(/CCO)SSCC1CCCO1)N(C=O)Cc1cnc(C)nc1N (stereo not given)	inactive		
CCOC(=O)O[C@]1(C(=O)COC(=O)CC)CC[C@H]2[C@@H]3CCC4=CC(=O)C=C[C@]4(C)[C@H]3[C@@H](O)C[C@@]21C	inactive		
COc1ccc2c(c1)N(C[C@H](C)CN(C)C)c1ccccc1S2	inactive		
CCC(CC)[C@H](NC(C)=O)[C@@H]1[C@H](O)[C@@H](C(=O)O)C[C@H]1N=C(N)N		inactive [at 0.702 µM]	
Nc1nc(OC(c2ccc(-c3cccc(F)c3)cc2)C(F)(F)F)cc(-c2ccc(C[C@H](N)C(=O)O)cc2)n1 (stereo not given in full)	inactive		
C[C@@H]1COCCN1c1cc(=O)n2c(n1)N(Cc1cncc(Cl)c1)[C@H](C(F)(F)F)CC2	inactive		
Cc1ncc(C[n+]2csc(CCOP(=O)(O)OP(=O)(O)O)c2C)c(N)n1			3.84% [at 0.702 µM]
Cc1ccc(Sc2ccccc2N2CCNCC2)c(C)c1	inactive		
Cc1ccc(NC(=O)Nc2nnc(Sc3ncnc4cc(OCCCN5CCOCC5)ccc34)s2)cc1	inactive		
C=C1CC2C3CCC4=CC(=O)C=C[C@]4(C)[C@@]3(F)[C@@H](O)C[C@]2(C)[C@@]1(O)C(=O)COC(C)=O (stereo not given in full)	inactive		
COc1cc2c(Nc3ccc(Cl)c(Cl)c3F)ncnc2cc1OCC1C[C@@H]2CN(C)C[C@@H]2C1 (stereo not given in full)	31.6 µM (active)		
CCCCCC(O)/C=C/[C@@H]1C(CCCCCCC(=O)O)C(=O)C[C@@H]1O (stereo not given in full)	inactive		
CN1CC[C@@H](NC(=O)Nc2ccc(C#N)cc2)C[C@@H]1c1nc2ccccc2[nH]1	inactive		
O=C1[C@@H]2[C@H]3CC[C@H](C3)[C@@H]2C(=O)N1C[C@@H]1CCCC[C@H]1CN1CCN(c2nsc3ccccc23)CC1	inactive		
ClCC1CO1 (stereo not given) (tested in a mixture with another compound)	inactive		

SMILES	Potency	outcome	activity change, negative = cytotoxicity
NCCCC[C@H](NC(=O)[C@@H]1CCCN1C(=O)[C@@H]1CSSC[C@H](NC(=O)CNC(=O)CNC(=O)CN)C(=O)N[C@@H](Cc2ccc(O)cc2)C(=O)N[C@@H](Cc2ccccc2)C(=O)N[C@@H](CCC(N)=O)C(=O)N[C@@H](CC(N)=O)C(=O)N1)C(=O)NCC(N)=O (H-GGGCYFQNCPKG-NH2; disulfide 4-9)	inactive		
CO[C@H]1O[C@@H]2O[C@@]3(C)CC[C@H]4[C@H](C)CC[C@@H]([C@@H]1C)[C@@]24OO3	inactive		
COc1ccc2c(c1)OC(C)(C)C(c1ccccc1)C2c1ccc(OCCN2CCCC2)cc1 (stereo not given)	inactive		
CC(=O)Nc1c(I)c(C(=O)O)c(I)c(N(C)C(C)=O)c1I	inactive		
NC[C@H]1O[C@H](O[C@H]2[C@H](O)[C@@H](O[C@H]3O[C@H](CO)[C@@H](O)[C@H](N)[C@H]3O)[C@H](N)C[C@@H]2N)[C@H](N)C[C@@H]1O	inactive		
Cc1[nH]c(/C=C2\C(=O)Nc3ccc(F)cc32)c(C)c1C(=O)NC[C@H](O)CN1CCOCC1	inactive		
O=C(/C=C/c1ccc(CN(CCO)CCc2c[nH]c3ccccc23)cc1)NO	inactive		
C[C@H](CCC(=O)O)[C@H]1CC[C@H]2[C@@H]3[C@H](O)C[C@@H]4C[C@H](O)CC[C@]4(C)[C@H]3CC[C@]12C	inactive		
CCNC(=O)Nc1ccc(Oc2ncnc(N)c2/C=N/OC)cc1Cl	inactive		
COC(=O)N1CC2(CC2)C[C@H](C(=O)NO)[C@H]1C(=O)N1CCN(c2ccccc2)CC1	inactive		
CC(C)(CO)[C@@H](O)C(=O)NCCC(=O)NCCSSCCNC(=O)CCNC(=O)[C@H](O)C(C)(C)CO	inactive		
CCOC(=O)C=C(C)C=CC[C@@H](C)CCCC(C)C	inactive		
Cc1cccc(-c2nn3c(c2-c2ccnc4ccc(C(N)=O)cc24)CCC3)n1	inactive		
CCN1CCN(Cc2ccc(NC(=O)c3ccc(C)c(/C=C/c4cnc5[nH]ccc5c4OC)c3)cc2C(F)(F)F)CC1	35.5 µM (active)		
O=C(O)c1cc(O)c2c(c1)[C@H]([C@H]1c3cc(C(=O)O)cc(O)c3C(=O)c3c(O[C@@H]4O[C@H](CO)[C@@H](O)[C@H](O)[C@H]4O)cccc31)c1cccc(O[C@@H]3O[C@H](CO)[C@@H](O)[C@H](O)[C@H]3O)c1C2=O	inactive		
C[C@]12C=CC(=O)C=C1CC[C@@H]1[C@@H]2[C@@H](O)C[C@@]2(C)[C@H]1CC[C@]2(O)C(=O)COP(=O)(O)O			-0.915% [at 11.3 µM]
C[C@H](Oc1cc(-c2cnn(C3CCNCC3)c2)cnc1N)c1c(Cl)ccc(F)c1Cl	inactive		
CS(=O)(=O)Nc1cc2occ(NC=O)c(=O)c2cc1Oc1ccccc1	inactive		
CCN(CC)CCOC(=O)c1cccnc1	inactive		
Cc1c(F)ccc(C(=O)Nc2cc([N+](=O)[O-])ccc2N2CCN(C)CC2)c1Cl	inactive		

From PubChem BioAssay (NCATS)
